Data as given in PubChem BioAssay AID1209 (Sanford-Burnham Center for Chemical Genomics, 2008).
“And” between values parts separate entries of the source, which are not always exact repeats. Equal values may be shown once. Hit rate of the full screen: of about 190,000 compounds, about 810 (0.43%) were called active. The full list was thinned out, with actives kept by preference. A number with no mark means an inactive call. Rule as the data show it: active = inhibition above about 50%; inactive = the rest.

molecular target: Mannose-6-phosphate isomerase (Homo sapiens) (UniProt P34949); assay: MPI enzyme activity inhibition – biochemical, fluorescence intensity, coupled assay, primary screen (AID 1209); settings: purified PMI enzyme, at 20 µM, stronger effect = higher value;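 also: plate controls were DMSO vehicle for no effect and wells lacking substrate for full effect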
Sequence (P34949 whole entry, looked up): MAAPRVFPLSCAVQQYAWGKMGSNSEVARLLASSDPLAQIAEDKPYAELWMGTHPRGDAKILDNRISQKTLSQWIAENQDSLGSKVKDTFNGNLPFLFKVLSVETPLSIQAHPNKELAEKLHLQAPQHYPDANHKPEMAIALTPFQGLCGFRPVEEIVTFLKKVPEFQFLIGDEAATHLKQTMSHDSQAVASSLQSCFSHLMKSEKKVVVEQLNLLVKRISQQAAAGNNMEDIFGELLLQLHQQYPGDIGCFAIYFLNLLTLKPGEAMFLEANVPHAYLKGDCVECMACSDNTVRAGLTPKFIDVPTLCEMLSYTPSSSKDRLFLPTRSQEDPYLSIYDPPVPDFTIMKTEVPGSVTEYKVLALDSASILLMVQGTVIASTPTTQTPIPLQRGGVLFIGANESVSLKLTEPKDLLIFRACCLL

Structure (SMILES)	inhibition
COc1cccc(NC(=O)c2cc(-c3cccnc3)nc3c(Cl)cccc23)c1	1.6%
Cn1c(=O)n(C)c2cc([N+](=O)[O-])c(N3CCN(S(C)(=O)=O)CC3)cc21	-6.6%
Oc1c(Br)cc(C2N=C(c3ccccc3Cl)NO2)cc1Br (centres undefined)	0.3%
O=C(Nc1cccn(Cc2cccc(F)c2)c1=O)NC1CCCCC1	14.9%
O=S(=O)(Nc1ccc(Cl)cc1)c1ccc(N2CCOCC2)c(NC(=S)NCCN2CCOCC2)c1	12.4%
COc1ccc(C(=O)N/N=C(/C)c2cccc(NC(=O)C(F)(F)F)c2)cc1	0.4%
CCn1c(C)nc2cc(C(=O)OC(C(F)(F)C(F)F)C(F)(F)C(F)F)ccc21	18.2%
COc1ccc(C(=O)N/N=C(\C)CC(=O)N2CCN(C=O)CC2)cc1	5.1%
NC(=O)c1ccc(C(=O)c2ccc([N+](=O)[O-])cc2)cc1	-7.1%
COC(=O)c1ccc2c(c1)C(=O)/C(=C/c1ccc(O)cc1)O2	8%
COc1ccccc1CNc1ccc(N2CCCCC2)cc1	67.3% (active)
CC(Sc1nnc(COc2ccc([N+](=O)[O-])cc2)n1C)C(=O)O (centres undefined)	0.2%
CC(C)n1nc(C(=O)Nc2nnc(SCc3c(Cl)cccc3Cl)s2)c2ccccc2c1=O	7.2%
CC(C(=O)NCCS(=O)(=O)c1ccc(Cl)cc1)S(=O)(=O)c1ccc(Cl)cc1 (centres undefined)	-15.8%
CC(C)Oc1ccc2c(=O)c(-c3ccccc3)coc2c1	0.6% and 7.3%
O=C(CCCCCC(=O)N(CCO)CCO)N(CCO)CCO	-2.9%
COc1ccc(NS(=O)(=O)c2cccc3nonc23)c(OC)c1	-1.3%
CC(=O)N1N=C(c2cccc(Cl)c2)OC1c1cccc([N+](=O)[O-])c1 (centres undefined)	10.4%
N#CC1=C2SCN(Cc3ccco3)CN2C(=O)CC1c1cccc2ccccc12 (centres undefined)	55% (active)
Cc1ccc(C2=NN(C(=S)Nc3ccccc3)C(c3ccco3)C2)cc1 (centres undefined)	8.2%
O=C(O)/C=C/C(=O)c1ccc2c(c1)NC(=O)CO2	64.4% (active)
O=C1CCC([N+](=O)[O-])C(c2cccc(Cl)c2Cl)N1 (centres undefined)	-4.8%
CCOCCCNC(=O)c1ccc(N2CCOCC2)c(NS(=O)(=O)c2ccc(OC)cc2)c1	-1.6%
O=C(CCN1CCCC1Cc1ccccc1)c1ccc2c(c1)OCCO2 (centres undefined)	50.8% (active)
O=C(COc1ccccc1O)N1CCN(C(=O)c2ccco2)CC1	4%

Structure (SMILES)	inhibition
COC(=O)c1ccc(C(=O)OC)c(NC(=O)CN2CCCCC2)c1	4.7%
Cc1oc2cc(O)ccc2c(=O)c1-c1cnn(-c2ccccc2)c1	-5.2%
CCc1ccc(C(=O)CSc2ncn[nH]2)cc1	42.1%
COc1ccccc1N1CCN(Cc2ccc(O)c3ncccc23)CC1	55.7% (active)
COCCNC(=O)C(c1cccs1)N(C(=O)Cn1nnc2ccccc21)c1cccc(C)c1 (centres undefined)	5.9%
Cc1oc2c(c1C(=O)c1ccc(Cl)cc1)C(=O)C(=O)c1ccccc1-2	63.9% (active)
CCS(=O)(=O)c1ccc2oc(Nc3ccc(C(C)(C)C)cc3)nc2c1	15.9%
Cc1c(Cc2ccc3c(c2)OCO3)sc(NC(=O)c2ccccc2)c1C(N)=O	-2.5%
Nc1ccc(Cc2ccc(N)c(O)c2)cc1O	5.5%
COc1cc(O)c2c(c1)OC(c1ccc(O)cc1)CC2=O (centres undefined)	-1.3%
Cc1ccc(NC(=O)CSc2nnc(C)n2-c2ccccc2)cc1	-1.7%
O=C(NC1CCCCCC1)C(=S)N1CCCC1	4.7%
Cc1c(C)n(C(=O)CN2CCC(C(N)=O)CC2)c2ccccc12	7.2%
CCCCN(C(=O)c1ccc(S(=O)(=O)N(C)C)cc1)c1nc2ccccc2s1	11.7%
CCN(CC)c1ccc(/C=N/Nc2nc3ccccc3[nH]2)cc1	53% (active)
Cc1noc(C)c1C(=O)OCC(=O)C12CC3CC(CC(C3)C1)C2	100% (active)
Clc1cccc(Cl)c1CNc1ccc(N2CCCC2)cc1	87.2% (active)
Cn1c(=O)c2c(ncn2CC(=O)Nc2cccc(S(=O)(=O)Nc3ccccc3F)c2)n(C)c1=O	25.8%
COc1ccc(C2CC(=O)N3CN(Cc4ccco4)CSC3=C2C#N)cc1 (centres undefined)	59.1% (active)
CCOc1ccc2nc(N(CCN(CC)CC)C(=O)c3cccc([N+](=O)[O-])c3)sc2c1	33.9%
Cc1ccc2nc(C)c(C(=O)N/N=C/c3ccc(C(=O)O)cc3)cc2c1	13.8%
CC[n+]1c(/C=C/Nc2ccccc2)oc2ccccc21	1.7%
CC(OC(=O)c1cccnc1Cl)C(=O)Nc1ccc2c(c1)OCCO2 (centres undefined)	-6.6%
Cc1cc(C)c(C#N)c(SCc2[nH]nc3c2C(c2ccc(F)cc2)C(C#N)=C(N)O3)n1 (centres undefined)	12.8%
O=C(CSc1nnnn1C1CCCC1)Nc1cccc(NC(=O)c2ccco2)c1	8.3%

Structure (SMILES)	inhibition
COc1cccc(NC(=O)C2CC(=O)n3cnnc3S2)c1 (centres undefined)	51.1% (active)
COc1ccc(/C=N/NC(=S)Nc2ccccc2[N+](=O)[O-])cc1O	9%
COc1ccccc1NS(=O)(=O)c1ccc2oc(SCc3ccc(C#N)cc3)nc2c1	23.3%
CC(C)C(=O)NCCc1nc2ccccc2n1CCOc1ccccc1	-1.6%
O=C(Cc1c[nH]c2ccccc12)N1CCN(c2ccccc2)CC1	-10.2%
COC(=O)c1ccc(COC(=O)C23CC4CC(CC(O)(C4)C2)C3)o1	1.1%
CNC(=S)N1CCc2cc(OC)c(OC)cc2C1COc1ccc(F)cc1 (centres undefined)	10.3%
CC(=O)/C(CN1CCCCC1)=N\O	-6.1%
NC(=S)Nc1cccc2cc3ccccc3cc12	-8.8%
O=C(CSc1n[nH]c(-c2cccs2)n1)N1CCN(S(=O)(=O)c2ccccc2)CC1	8.5%
O=C(/C=C/c1ccccc1)NCCN1CCOCC1	2.1%
COC(=O)c1ccc2c(=O)n(-c3ccccc3)c(=S)[nH]c2c1	0.9%
Cc1cc(C(=O)N2CCCC(C(=O)c3cccc4ccccc34)C2)nc(C)n1 (centres undefined)	6.1%
O=C(Nc1cccc(S(=O)(=O)N2CCOCC2)c1)c1cn(-c2ccccc2)nc1-c1ccc(F)cc1	6.6%
Cc1ccc2c(c1)/C(=N/N1C(=O)c3ccccc3C1=O)C(=O)N2	-2.2%
N=C1C=CC=C2C1=NC1(CCCCC1)N2O	72.2% (active)
Cc1[nH]n(-c2ccccc2)c(=S)c1C=Nc1ccc([N+](=O)[O-])cc1	69.1% (active)
CCN(CC)c1cc(NCCO)c([N+](=O)[O-])c2nonc12	37.9%
O=C(Nc1ccc(S(=O)(=O)Nc2ncccn2)cc1)c1ccccc1NS(=O)(=O)c1ccc(F)cc1	2.8%
COc1cc(CNc2ccc(N3CCN(C(C)=O)CC3)cc2)ccc1OCc1ccccc1	20%
CCCCNC(=O)CC1S/C(=N/N=C/c2ccc(OC)cc2)NC1=O (centres undefined)	-7.8%
O=C(CCc1ccc(S(=O)(=O)N2CCOCC2)cc1)N/N=C/c1ccc(O)c(O)c1O	57.6% (active)
Cc1cc(C)n2nc[n+](C)c2n1	72.6% (active)
CCNc1nc2[nH]c(=O)c3c(c2s1)OC(N)=C(C#N)C3c1ccc(C)cc1 (centres undefined)	54.6% (active)
Nc1nnc(SCc2ccccc2F)n1-c1ccccc1	3.6%

Structure (SMILES)	inhibition
NC(N)=Nc1nc(C2COc3ccccc3O2)cs1 (centres undefined)	-4%
COc1ccc(NC(=O)c2ccc3nc[nH]c3c2)c(OC)c1	8.4%
O=C1c2ccccc2C(=O)c2c1oc(C(F)(F)F)c2C(=O)c1ccccc1	-31.5%
CC(=O)c1[nH]c(C)c(C(C)=O)c1C	11%
COCCCN=C(c1ccco1)n1c(=S)nc(-c2ccco2)n(CCCOC)c1=S	52.4% (active)
Cc1cccc(S(=O)(=O)Nc2cccc3c2C(=O)c2ccccc2-3)c1	10.6%
CN(CCO)c1cc(N2CCCCC2)c2nonc2c1[N+](=O)[O-]	-0.9%
Cc1ccc(N2CCN(CC(=O)Nc3c(C(=O)C4CC4)oc4ccccc34)CC2)cc1	-11.1%
COc1ccc2nc(S(=O)Cc3ncc(C)c(OC)c3C)[nH]c2c1 (centres undefined)	72.5% (active)
Oc1ccc(CNc2ccc(F)cc2)c2cccnc12	36.2%
CCc1cccc(C)c1NC(=S)NCC1CCN(c2ccc(OC)cc2)C1 (centres undefined)	55% (active)
C/C(=N\Nc1nc(N2CCOCC2)nc(N2CCOCC2)n1)c1cccc([N+](=O)[O-])c1	-11.8%
COc1ccc(CCNC(=O)c2nnn(-c3cccc(C)c3)c2N)cc1OC	4.4%
O=C(/C(=N/N=C/c1ccc(O)c(O)c1O)c1ccccc1)c1ccccc1	55.5% (active)
Cc1cc2n(n1)SC(Nc1ccccc1)N2 (centres undefined)	24.7%
Nc1ccc(-c2ccc(N)c([N+](=O)[O-])c2)cc1[N+](=O)[O-]	-6.5%
COc1nc(/C(N)=N/O)nc(N2CCCCC2)n1	66.9% (active)
COc1ccc(N=c2sc3ccccc3n2C)cc1	5.6%
CCCOC(=O)c1ccc(Nc2nc(C)cc(=O)[nH]2)cc1	1.7%
Cc1cccc(NC(=O)c2sc3nc4c(c(-c5cccs5)c3c2N)CN(C)CC4)c1	-14.8%
O=C(Cc1ccccc1)Nc1ccccc1C(=O)O	-3%
CC(=O)c1ccc(N(C(=O)c2ccco2)C(C(=O)NC2CCCC2)c2ccc(N3CCOCC3)cc2)cc1 (centres undefined)	6.3%
CCOC(=O)N/C(N)=N/c1nc2ccccc2s1	3.7%
CN(C)S(=O)(=O)c1cccc(-c2cn3ccccc3n2)c1	-3.5%
